This is a sample that favours compounds with a hit; in the whole collection about 3% have one here.
GDH-TPI inh = GDH-TPI coupling enzyme inhibitors, primary screen, artefact control for M. tuberculosis FBA inhibitor project, biochemical, absorbance, full deck; GDH-TPI coupled enzyme counterscreen, NADH absorbance; inhibition, % at 4.8 µM; hit rate 1.2% among 360,000; AID 588335, 2011; in the data active means inhibition above about 30%;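 further: 0% = DMSO wells and 100% = wells lacking the enzyme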
BH1578 lux ind = inducers of Vibrio cholerae quorum light production without autoinducers, primary screen, BH1578 luxS cqsA deficient, single point; V. cholerae BH1578 lux reporter, luminescence, 6 h; hit rate 0.16% among 350,000; activation, % at 18.7 µM; in the data active means activation mostly above about 9.7%, no sharp cut-off
BioA inh = M. tuberculosis BioA enzyme inhibitors, primary screen, biochemical, plate reader, single point, HTS | 7,8-diaminopelargonic acid synthase BioA (Mycobacterium tuberculosis) | purified M. tuberculosis BioA enzyme | inhibition, % at 9.99 µM | hit rate 0.096% among 360,000; in the data active means inhibition above about 40%
FBA Mtb inh = Mtb FBA enzyme inhibitors, primary screen, biochemical, fluorescence, strain H37Rv; Fructose-bisphosphate aldolase (Mycobacterium tuberculosis (strain ATCC 25618 / H37Rv)), …; purified M. tuberculosis FBA, fluorescence read-out; inhibition, % at 1 µM; hit rate 2.3% among 360,000; AID 588726, 2011; in the data active means inhibition above about 27%;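 further: 0% = vehicle and 100% = reference inhibitor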
Target sequence (P9WQA3 whole entry, looked up): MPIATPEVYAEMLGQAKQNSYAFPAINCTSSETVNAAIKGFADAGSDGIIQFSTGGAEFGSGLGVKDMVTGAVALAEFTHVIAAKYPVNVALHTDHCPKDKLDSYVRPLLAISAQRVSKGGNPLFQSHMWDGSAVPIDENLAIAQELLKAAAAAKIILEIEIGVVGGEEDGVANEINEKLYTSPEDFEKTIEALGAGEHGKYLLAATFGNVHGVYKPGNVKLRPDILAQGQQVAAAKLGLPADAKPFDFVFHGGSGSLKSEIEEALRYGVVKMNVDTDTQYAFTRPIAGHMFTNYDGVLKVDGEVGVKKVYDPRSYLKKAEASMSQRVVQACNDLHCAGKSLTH
Active calls of the source: *; i = inactive; . = no result shown; + = active, no number.

SMILES | GDH-TPI inh | BH1578 lux ind | BioA inh | FBA Mtb inh
O=C(O)c1cccc(Cn2c(Cl)c(/C=N/NC(=O)c3ccccc3)sc2=O)c1 | 55.5* | i | 3.3 | -7.0
Cc1cccc(C)c1NC(=O)COC(=O)COc1ccc2c(C)cc(=O)oc2c1 | 13.3 | -0.3 | -2.0 | 23.7
COc1ccc(-c2nc(C#N)c(NCCN(C)C)o2)cc1 | 10.9 | -0.3 | -0.7 | 123.2*
CCCNC(=O)NC[C@H]1[C@H](c2ccc(C3=CCCCC3)cc2)[C@@H](CO)N1C(C)=O | . | . | -2.7 | .
COc1ccc(C(=O)N2CCCC(C(=O)N3CCCCCC3)C2)cc1 (configuration not stated) | -7.7 | 2.0 | -0.5 | -0.5
C[C@@H]1CN([C@H](C)CO)C(=O)c2cc(C#C[C@@H](C)O)cnc2O[C@H]1CN(C)Cc1cccc(C(=O)O)c1 | . | . | -3.5 | .
CCNC(=O)Nc1ccc2c(c1)C(=O)N(C)[C@@H]1CC[C@H](CC(=O)Nc3ccccc3)O[C@@H]1CO2 | . | . | 1.8 | .
CCn1cc(/C=N/NC(=O)c2ccc(C#N)cc2F)c2ccccc21 | 24.6 | i | -0.8 | -2.8
CO[C@@H]1CN(C)C(=O)c2ccc(NS(=O)(=O)c3ccccc3)cc2OC[C@H](C)N(Cc2ccccn2)C[C@@H]1C | . | . | 0.0 | .
COc1ccc(Nc2oc(-c3ccc(OC)cc3)nc2C#N)cc1 | -2.4 | -1.0 | . | 0.2
CCOCCCn1c(=N)c(C(=O)NCCN2CCOCC2)cc2c(=O)n3cccc(C)c3nc21 | -1.3 | -2.0 | 1.3 | 185.2*
O=C(Nc1ccc(Cl)c(Cl)c1)N1CCCCCC1 | 5.9 | i | 8.1 | 1.2
CC(O)Cc1nsc(NC(=O)c2ccc(Br)o2)n1 (configuration not stated) | 42.0* | i | -0.6 | -0.9
CCC[N+](CC#CCO)(CC#Cc1ccccc1)CCC | 3.4 | -0.8 | . | 145.8*
Cc1cccc(C(=O)N/N=C/c2ccc3c(c2)OCO3)n1 | 32.9* | -0.4 | 0.1 | -3.2
O=C(Cn1c(=O)oc2ccccc21)N1CCCCC1 | 10.4 | -6.2 | -3.0 | 3.5
Cn1nccc1C(=O)NC1CCCc2c1cnn2-c1cc(F)cc(F)c1 (configuration not stated) | 7.7 | i | 2.9 | +
O=S(=O)(c1ccccc1)N1CC[C@@H]2[C@H](CO)Nc3ccc(-c4ccccc4F)cc3[C@@H]21 | . | . | -2.6 | .
O=C(O)c1ccccc1NS(=O)(=O)c1ccc(N/N=C/c2ccc(O)c(O)c2)c([N+](=O)[O-])c1 | 46.3* | 0.7 | 6.0 | 1.5
C[C@@H]1CN([C@H](C)CO)C(=O)Cc2cc(NC(=O)Nc3ccc4c(c3)OCO4)ccc2O[C@@H]1CN(C)S(=O)(=O)c1ccc(Cl)cc1 | . | . | -0.7 | .
CCOc1ccccc1N(C(=O)c1snc(C(N)=O)c1N)C(C(=O)NCc1ccccc1)c1ccc(O)cc1 (configuration not stated) | 9.6 | 0.6 | 0.0 | 6.8
CC1CCN(CCCNC(=O)c2cc3c(s2)-c2ccccc2OC3)CC1 | 7.8 | -0.2 | 3.4 | +
CN(C)c1c(-c2ccccc2)cc(-c2ccccc2)[nH]c1=O | 2.6 | -0.4 | 1.8 | 6.7
CCCC(=O)Nc1ccc2c(c1)C(=O)N(C)[C@H]1CC[C@H](CC(=O)Nc3ccc(C)cc3)O[C@@H]1CO2 | . | . | -1.6 | .
CCOc1ccccc1NC(=O)c1cc(C(=O)c2cc(Br)ccc2O)coc1=N | 31.1* | -0.5 | . | 3.8
SMILES | GDH-TPI inh | BH1578 lux ind | BioA inh | FBA Mtb inh
COc1ccc(NC(=O)N(C)C[C@H]2Oc3ccc(NC(=O)NC(C)C)cc3C(=O)N([C@@H](C)CO)C[C@@H]2C)cc1 | . | . | 3.6 | .
CCn1c2ccccc2c2cc(/C(C)=N/O)ccc21 | 2.0 | i | 2.4 | 4.0
CN1/C(=C/C(=O)COC(=O)CN2C(=O)C3CC=CCC3C2=O)C(C)(C)c2ccccc21 (configuration not stated) | 29.7 | i | 0.0 | 5.5
CCCC(=O)Nc1ccc2c(c1)C(=O)N(C)[C@@H]1CC[C@@H](CC(=O)NCC3CC3)O[C@@H]1CO2 | . | . | -3.1 | .
COCCNC(=O)/C(C#N)=C/c1ccc(O)c([N+](=O)[O-])c1 | 14.1 | -0.2 | . | -10.7
O=C(O)c1ccc(-n2cccc2/C=C2/NC(=O)N(c3ccccc3)C2=O)cc1 | 31.8* | -0.5 | . | 0.2
CCCNc1oc(-c2cccc3ccccc23)nc1C#N | 19.6 | i | -0.6 | 148.1*
CCn1c(O)c(C2=NCCCC2)c2ccccc21 | 35.8* | i | -0.7 | -0.4
CC(C)n1c(=O)c2ccccc2n1Cc1cn(Cc2cccnc2)nn1 | . | . | -1.3 | 153.5*
CN(C)C(=O)C[C@@H]1C[C@H]2c3cc(NC(=O)C4CCC4)ccc3O[C@H]2[C@@H](CO)O1 | . | . | -1.4 | .
Cc1c(CCC(=O)NCCCN2CCCC2=O)c(=O)oc2cc(O)ccc12 | 18.6 | 0.2 | -1.1 | +
Nc1cccc(-c2nc3ncccc3o2)c1 | 10.3 | 3.8 | 4.1 | 1.6
Cc1onc(-c2ccccc2Cl)c1C(=O)Nc1cccc(-c2cn3cccnc3n2)c1 | 30.9* | -0.5 | 3.2 | 128.5*
Cc1nc2ccccc2c(=O)n1/N=C/c1ccc(N(C)C)cc1 | 41.0* | i | 0.8 | 0.2
CCCCn1c(-c2ccccc2)nc2c(=O)n(C)c(=O)[nH]c21 | 5.0 | -0.5 | -1.5 | 195.5*
COc1cccc(/C=N/NC(=O)N/N=C/c2cccc(OC)c2O)c1O | 20.4 | -1.2 | -1.8 | 0.9
C=C(C)Cn1c2ccc(NC(=O)NCC)cc2c(=O)n1C | 7.1 | i | 2.0 | +
CCOC(=O)c1ccc(Nc2ncnc3ccc(C)cc23)cc1 | 21.4 | -0.4 | -2.6 | 2.0
CCOC(=O)c1csc(Nc2nc3ccc(F)cc3s2)n1 | 9.9 | 2.9 | 1.3 | -7.2
C[C@@H]1CCCCO[C@@H](CN(C)S(=O)(=O)c2cccs2)[C@@H](C)CN([C@@H](C)CO)C(=O)c2cc(NC(=O)Nc3ccc(C(F)(F)F)cc3)ccc2O1 | . | . | -2.5 | .
C[C@@H]1CN([C@@H](C)CO)C(=O)Cc2cc(NC(=O)Nc3ccc(F)cc3)ccc2O[C@@H]1CN(C)C(=O)Nc1ccccc1 | . | . | -2.2 | .
C[C@H](O)C#Cc1cnc2c(c1)C(=O)N([C@@H](C)CO)C[C@@H](C)[C@H](CN(C)C(=O)c1ccncc1)O2 | . | . | -2.7 | .
COc1cccc(Oc2c(C)oc3c(CN4CCCC4)c(O)ccc3c2=O)c1 | 23.2 | i | . | 172.5*
COc1ccc(OC)c(C2C(C(=O)c3cc4ccccc4o3)=C(O)C(=O)N2c2cc(C)on2)c1 (configuration not stated) | 17.4 | i | -1.0 | -0.3
Cc1ccc(C2=N/C(=C\N(C)C)C(=O)O2)cc1 | 44.6* | -3.8 | -0.4 | -0.1
O=C(Nc1ccc(Nc2ccncc2)cc1)c1ccc(Nc2ccnc3ccc([N+](=O)[O-])cc23)cc1 | 39.1* | i | -2.5 | -0.1
O=C(c1cccnc1)N1CCN(c2ccc(Cl)cc2)CC1 | 32.1* | -0.2 | 5.5 | 2.9

Assay outcomes: PubChem BioAssay, several laboratories
